Among the test systems are NCI-H23 lung; NCI-H226 lung; NCI-H322M lung; HOP-62 NSCLC; NCI-H460 lung; NCI-H522 lung; A549/ATCC NSCLC; 786-0 renal; COLO 205 colon; HOP-92 NSCLC.
Assay in all cases: NCI-60 one-dose screen, 48 h (100 = growth as untreated, 0 = no growth, -100 = all killed)
Common to all, as to conditions: 10 µM unless noted

Each structure is given as a SMILES string. This is part of a sample that, as a whole, favours compounds with a hit. Of some 83,000 tested, about 20% had one in any assay.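 48-hour exposure, single concentration, 96-well plates; percent growth endpoint where 0 means no net growth. Active: below 10.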 Unmarked numbers belong to inactive results. Calls of active or inactive are those of the source.

`Cc1nc2ccc(Nc3nc(Cl)nc(N4CCOCC4)n3)cc2n1Cc1ccccc1`: the growth was 16.5% in the experiment on NCI-H23 lung; 82.5% in the experiment on NCI-H226 lung; 51% with NCI-H322M lung; 50.1% with HOP-62 NSCLC; 91.3% in the experiment with NCI-H460 lung; -38.6% (active) with NCI-H522 lung. The growth with A549/ATCC NSCLC was 92%; in the experiment on 786-0 renal, 68.3%.
On to `Cc1cc(Cl)c2ccc(N(C)C)cc2n1`, for which the growth with NCI-H23 lung was 100%; in the experiment with NCI-H226 lung it was 97.6%; in the experiment with NCI-H322M lung, 110%; in the experiment with HOP-62 NSCLC, 95.5%; with NCI-H460 lung, 106%; in the experiment with NCI-H522 lung it was -10.1% (active). In addition, the growth in the experiment on A549/ATCC NSCLC was 94.9%; in the experiment on 786-0 renal, 99%; in the experiment with COLO 205 colon, 102%.
As to `COc1ccc(-c2n[nH]nc2-c2cc(OC)c3c(c2)OCO3)cc1`, the growth in the experiment with NCI-H23 lung is 10.4%; in the experiment on NCI-H226 lung, 69.1%; in the experiment on NCI-H322M lung, 13.9%; in the experiment on HOP-62 NSCLC, 18.5%; with NCI-H460 lung, 7.77% (active); in the experiment with NCI-H522 lung, -51.6% (active). Also, the values for the growth in the experiment with A549/ATCC NSCLC and in the experiment with 786-0 renal were 13.9% and 20.5%, respectively.
Turning to `O=C1C=CC(=O)N1CO`, the growth with NCI-H23 lung is 124%; in the experiment with NCI-H226 lung it was 113%; with NCI-H322M lung, 117%; in the experiment on HOP-62 NSCLC it was 115%; in the experiment with NCI-H460 lung it was 123%; with NCI-H522 lung it was 103%. Moreover, the values for the growth in the experiment on A549/ATCC NSCLC, in the experiment with 786-0 renal and with COLO 205 colon were 109%, 113% and 149%, respectively.
Consider `Cc1cc(C)c2c(NC(=O)Nc3ccc(Cl)c(Cl)c3)n[nH]c2n1`, for which the growth was 101% with NCI-H23 lung; 108% in the experiment with NCI-H226 lung; 91.3% in the experiment on NCI-H322M lung; 105% with HOP-62 NSCLC; 106% in the experiment on NCI-H460 lung; 92.6% with NCI-H522 lung. Further, the growth was 101% with A549/ATCC NSCLC and 106% in the experiment with COLO 205 colon.
As for `COc1ccc(/C=C2\Cc3c(Br)cccc3C2=O)c(OC)c1`, the growth in the experiment on NCI-H23 lung is 66%; in the experiment with NCI-H226 lung it was 93.7%; in the experiment on NCI-H322M lung, 94.7%; in the experiment on HOP-62 NSCLC, 69.6%; in the experiment on NCI-H460 lung it was 79.8%; in the experiment on NCI-H522 lung, 55.9%. Moreover, the growth was 68.9% in the experiment on A549/ATCC NSCLC, 93% in the experiment on 786-0 renal and 80.3% with COLO 205 colon.
As for `COc1cccc(CC(C)=C(c2ccc(OCCCN(C)C)cc2)c2ccc(OCCCN(C)C)cc2)c1`, the growth with NCI-H23 lung is -66.9% (active); with NCI-H226 lung it was -18.9% (active); in the experiment on NCI-H322M lung it was -95% (active); in the experiment on HOP-62 NSCLC it was -81% (active); in the experiment on NCI-H460 lung, -90.2% (active); in the experiment with NCI-H522 lung, -77.3% (active). Moreover, the growth was -81.5% (active) in the experiment with A549/ATCC NSCLC, -85.6% (active) with 786-0 renal and -74.1% (active) in the experiment on COLO 205 colon.
`O=C(Nc1ccccc1)C(CCCCN1C(=O)c2ccccc2C1=O)N1C(=O)c2ccccc2C1=O` (centres undefined): the growth in the experiment with NCI-H23 lung was 107%; with NCI-H226 lung it was 95.3%; in the experiment on NCI-H322M lung it was 98%; in the experiment on HOP-62 NSCLC, 109%; in the experiment on NCI-H460 lung it was 109%; in the experiment on NCI-H522 lung, 94.6%. In addition, the growth in the experiment with A549/ATCC NSCLC was 97.8%; in the experiment with 786-0 renal, 99.6%; in the experiment on COLO 205 colon, 118%.
With `O=C1OC(c2ccc(-c3ccccc3)cc2)=C/C1=C/c1c(Cl)cccc1Cl`, the growth was 94.7% in the experiment with NCI-H23 lung; 84.1% with NCI-H226 lung; 85.7% in the experiment on NCI-H322M lung; 76% in the experiment with HOP-62 NSCLC; 99.4% in the experiment on NCI-H460 lung; 59% in the experiment with HOP-92 NSCLC. For the same compound, the values for the growth in the experiment with NCI-H522 lung, in the experiment with A549/ATCC NSCLC and in the experiment on COLO 205 colon were 89.3%, 11% and 103%, respectively.
As for `CC(=O)Nc1ccc(Cl)cc1Cl`, the growth with NCI-H23 lung was 111%; in the experiment with NCI-H226 lung, 95.5%; with NCI-H322M lung, 114%; in the experiment with HOP-62 NSCLC, 110%; in the experiment with NCI-H460 lung, 114%; in the experiment with NCI-H522 lung it was 89.4%. Also, the growth with A549/ATCC NSCLC is 95.3%; in the experiment on 786-0 renal, 106%; in the experiment on COLO 205 colon, 130%.
Turning to `NC(N)=N/N=C\c1cccc(OCc2ccccc2)c1`, the growth is 79.5% in the experiment with NCI-H23 lung; 86.2% in the experiment on NCI-H226 lung; 91.7% with NCI-H322M lung; 79.6% in the experiment with HOP-62 NSCLC; 95.3% in the experiment on NCI-H460 lung; 61.8% in the experiment on NCI-H522 lung. In addition, the growth in the experiment on A549/ATCC NSCLC is 87.9%; in the experiment on 786-0 renal, 79.6%; in the experiment with COLO 205 colon it was -70.9% (active).
As to `COc1ccc(C2C=C(c3ccc(Cl)cc3)N=C3SC=CN32)cc1` (centres undefined), the growth with NCI-H23 lung was 101%; in the experiment with NCI-H226 lung, 112%; in the experiment with NCI-H322M lung it was 133%; in the experiment on HOP-62 NSCLC it was 108%; in the experiment with NCI-H460 lung, 103%; in the experiment on NCI-H522 lung, 113%. In addition, the growth in the experiment with A549/ATCC NSCLC was 104%; with 786-0 renal, 97.8%; in the experiment on COLO 205 colon, 109%.
Consider `N#Cc1c(N)n(C2OC(CO)C(O)C2O)c2ncnc(N)c12` (centres undefined), for which the growth in the experiment with NCI-H23 lung was -8.8% (active); in the experiment on NCI-H226 lung, 12.1%; in the experiment with NCI-H322M lung it was -27.6% (active); in the experiment on HOP-62 NSCLC, -12.7% (active); with NCI-H460 lung, 0.304% (active); in the experiment with NCI-H522 lung, -56.1% (active). Also, the growth in the experiment on A549/ATCC NSCLC is 1.3% (active); with 786-0 renal it was -7.63% (active); in the experiment on COLO 205 colon, -32.8% (active).

For the origin of these results see PubChem BioAssay (NCI).
